Compounds without any hit were thinned out: in the full panel of roughly 83,000, 20% have a hit.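 Results are percent growth after 48 hours of single-concentration exposure. 100 means growth as in untreated cells, lower positive values show inhibition; negative values down to -100 show cell death.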 A number with no mark means an inactive call. Active and inactive are the calls of the source. The calls were made as follows: active = growth percent below 10; inactive = the rest.
Tests used:
Experiment in all cases: NCI-60 one-dose screen, 48 h (100 = growth as untreated, 0 = no growth, -100 = all killed)
Conditions in all cases: 10 µM unless noted
HCT-15 colon = system: HCT-15 colon
HT29 colon = system: HT29 colon
SNB-75 CNS = system: SNB-75 CNS
SNB-19 CNS = system: SNB-19 CNS
U251 CNS = system: U251 CNS
PC-3 prostate = system: PC-3 prostate
SK-MEL-5 melanoma = system: SK-MEL-5 melanoma
UACC-62 melanoma = system: UACC-62 melanoma
SK-MEL-28 melanoma = system: SK-MEL-28 melanoma
SK-MEL-2 melanoma = system: SK-MEL-2 melanoma
SN12C renal = system: SN12C renal
UO-31 renal = system: UO-31 renal
TK-10 renal = system: TK-10 renal
ACHN renal = system: ACHN renal
CAKI-1 renal = system: CAKI-1 renal
A498 renal = system: A498 renal
LOX IMVI melanoma = system: LOX IMVI melanoma
EKVX NSCLC = system: EKVX NSCLC
CCRF-CEM leukemia = system: CCRF-CEM leukemia
MOLT-4 leukemia = system: MOLT-4 leukemia

SMILES	growth (HCT-15 colon)	growth (HT29 colon)	growth (SNB-75 CNS)	growth (SNB-19 CNS)	growth (U251 CNS)	growth (PC-3 prostate)	growth (SK-MEL-5 melanoma)	growth (UACC-62 melanoma)	growth (SK-MEL-28 melanoma)	growth (SK-MEL-2 melanoma)	growth (SN12C renal)	growth (UO-31 renal)	growth (TK-10 renal)	growth (ACHN renal)	growth (CAKI-1 renal)	growth (A498 renal)	growth (LOX IMVI melanoma)	growth (EKVX NSCLC)	growth (CCRF-CEM leukemia)	growth (MOLT-4 leukemia)
COc1ccc(-c2nc3ncccn3c2-c2nc3ccc(Br)cc3[nH]2)cc1	84.6%	88.9%	86.8%	89.9%	89.7%	65.5%	74.9%	76.5%	92.6%	83.5%	89%	84.4%	101%	88.6%	93.7%	75.5%				
Cc1ccc(N(CC(=O)Nc2ccc(S(=O)(=O)N3CCC(N4CCCC4)CC3)cc2)S(=O)(=O)c2ccc(Cl)cc2)cc1	-47.8% (active)	-16.9% (active)	62.7%	40.6%	-2.58% (active)	12%	-97.6% (active)		-68.3% (active)	91.9%	-35.7% (active)	38.1%	112%	-38.4% (active)	18.2%	65.6%	-88.5% (active)	70.1%	3.02% (active)	
Cn1c(=O)c2c(ncn2CC(=O)Nc2ccc(S(N)(=O)=O)cc2)n(C)c1=O	106%	94.8%	87.8%	102%	96.6%	83.4%	111%		115%	104%	105%	88.8%	91.8%	111%	93.8%	105%	97.6%	103%	97.5%	103%
Cc1nn(-c2ccc(Br)cc2)c2nc3[nH]c(=O)[nH]c(=O)c3nc12	104%	101%	74.6%	104%	101%	111%	100%	102%	91.2%	111%	109%	94.2%	144%	106%	92.2%	84.3%			118%	116%
O=P(O)(c1ccccc1)c1ccccc1I	111%	80%	84%	103%	89.3%	82.1%	96.8%		108%	96%	99.3%	83.4%	102%	106%	90.1%	92.6%	93.8%	94.7%	94.6%	
CCOC(=O)C/C(=C\c1ccccc1)C(C)=O	106%	98.1%	101%	101%	80.4%	76.8%	106%		111%	89.3%	105%	99.3%	96.3%	107%	94.5%	114%	108%	102%	90.3%	93.8%
CC/C(=N/NC(N)=O)c1ccccc1	91.2%	104%	98%	108%	102%	102%	102%		101%	115%	106%	86.4%	105%	108%	94.7%	105%	99%	91.5%	94.2%	98%
Nc1c(C(=O)Nc2cccc(Br)c2)sc2nc3c(cc12)C(=O)CCC3	33%	8.17% (active)	-4.52% (active)	32.7%	37.7%	14.3%	20.5%	35.3%	48.3%	30.8%	45.2%	56.9%	69%	58.8%	64%	-3.99% (active)				
CC(C)(C)c1ccc(OCCCCCCCN2CCNCC2)cc1	-22.1% (active)	6.93% (active)	51.8%	54.4%	12.9%	28.1%	43.9%		53%	103%	58.8%	33.3%	105%	13.6%	44.8%	79.9%	-77.8% (active)	70%	17.8%	0.604% (active)
COC(=O)[C@]12CC[C@@H](C)[C@H](C)[C@@H]1C1=CC[C@@H]3[C@@]4(C)C[C@@H](OC(C)=O)[C@H](O)[C@@](C)(CO)[C@@H]4[C@H](O)C[C@@]3(C)[C@]1(C)CC2	-94.5% (active)	-95.4% (active)	-83.1% (active)	-71.7% (active)	-84.1% (active)	-100% (active)	-98.5% (active)		-86% (active)	-84.2% (active)	-78.3% (active)	-74.1% (active)	-96.9% (active)	-88.3% (active)	-85.6% (active)	-95.9% (active)	-100% (active)	-91.8% (active)	-68% (active)	-55.9% (active)
O=C1NC(=Nc2ccc(S(=O)(=O)Nc3nccs3)cc2)S/C1=C\c1coc2ccccc2c1=O	104%	97.6%	55.9%	98.5%	102%	95%	103%	99.5%	111%	133%	95.3%	82.6%	133%	98.6%	103%	101%				
Fc1ccc(NCc2nnc(-c3ccc(Cl)cc3)o2)cc1	81.7%	70%	73.6%	83.2%	77.8%	54.3%	79.8%		93.9%	85.5%	79.4%	54.3%	126%	78.7%	69.8%	77.2%	80.1%	77%	74.6%	49.6%
c1ccc2[nH]c(-c3ccc(Nc4nc(N5CCCCC5)nc(N5CCOCC5)n4)cc3)nc2c1	-33.9% (active)	-28.2% (active)	-0.681% (active)	10.4%	8.02% (active)	12.4%	-90.7% (active)		-30.2% (active)	-20.6% (active)	52.4%	-37.8% (active)	58.8%	22.9%	-46.9% (active)	-28.6% (active)	-77.1% (active)	27.7%	8.74% (active)	13.7%
COc1ccc2nc(-c3cc(-c4cc(OC)c(OC)c(OC)c4)n[nH]3)[nH]c2c1	15.1%	42.7%	-2.76% (active)	50.1%	39.3%	-22.8% (active)	-92.9% (active)	-53.6% (active)	-17.6% (active)	-29.9% (active)	21%	-1.85% (active)	31.7%	21.5%	26.8%	15.5%				
COc1ccc2nc(-c3c(-c4ccccc4)nc4ncccn34)[nH]c2c1	96.5%	94.1%	78.1%	101%	99.5%	97.3%	95.6%	95.3%	91.5%	113%	104%	108%	109%	90.4%	103%	86.6%				
CC(Cc1ccco1)C(=O)NC(N)=O (stereo unspecified)	99.3%	102%	91.8%	105%	108%	98.4%	98.6%		105%	106%	103%	91.6%	98.7%	108%	92.1%	102%	97.4%	98%	98.9%	98.8%

— PubChem BioAssay (NCI)
